Data published in the supplement of paper PMC4371806.
Over roughly 2,300 compounds, “plate-normalized OD600 growth (mean of duplicates)” has its median near 0.29; the lowest 2% begin near 0.22. This excerpt belongs to a sample that is enriched for the lowest values.

Test system: Escherichia coli BW25113
Test: plate-normalized OD600 growth (mean of duplicates) (OD600 (normalized)); higher = more growth (less inhibition)
Conditions: 10 µM
Method: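 E. coli BW25113 in LB (100 µl, 96-well, no shaking) was exposed to 10 µM of each compound from a ~30,000-member library and grown at 37°C for 24 h or 15°C for 48 h, in duplicate. Growth was read as OD600 and the duplicate ODs were normalized across screening plates to correct plate-to-plate variation. Hits were >3σ below the mean OD600 at 15°C and <2σ below the mean at 37°C.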

Structure (SMILES)	plate-normalized OD600 growth (temperature: 15°C, 48 h)	plate-normalized OD600 growth (temperature: 37°C, 24 h)
c1ccc(OCCOc2ccccn2)nc1	0.25	0.612
O=C(Nc1ccc(F)c(Cl)c1)c1ccc(N2C(=O)/C(=C/c3ccccc3)N=C2c2ccccc2)cc1	0.238	0.653
COc1ccccc1Oc1ccc(C(F)(F)F)cc1NC(=O)NC(=O)c1ccccc1F	0.265	0.619
COc1cc(CCNC(=O)OC(C)(C)C)c([S+]([O-])CSCc2ccccc2)cc1OC (stereo not given)	0.238	0.613
N#CC1=C2N=C(N)c3c(sc4c3CCCC4)N2C2=C(C(=O)CCC2)C1c1cccnc1 (stereo not given)	0.246	0.624
O=C(NNC(=O)c1ccccc1OCc1ccccc1)c1ccc(Cl)c(Cl)c1	0.216	0.606
COC(=O)CN1C(=O)C2(C(C#N)=C(N)Oc3n[nH]c(C)c32)c2ccccc21 (stereo not given)	0.207	0.65
O=C(CC1(O)C(=O)C=C(c2ccccc2)N1N=C(c1ccccc1)c1ccccc1)c1ccccc1 (stereo not given)	0.242	0.588
COc1ccc(/C(C)=N\NC2=NCCCN2)cc1	0.214	0.597
COc1ccc(Nc2nc(Cl)nc(NCCC3=CCCCC3)n2)cc1	0.257	0.602
NC(=O)C1CCN(CCC(=O)Nc2ccccc2)CC1	0.208	0.651
C=CCn1c(CSc2ccccc2[N+](=O)[O-])n[nH]c1=S	0.26	0.606
CC(C(=O)O)C(=O)c1cc(Cl)c(Cl)cc1Cl (stereo not given)	0.215	0.63
CCC(C)(C)C1CCc2sc3nc[nH]c(=O)c3c2C1 (stereo not given)	0.248	0.626
O=C(O)c1oc(C(=O)O)c(OCc2ccccc2)c1OCc1ccccc1	0.263	0.637
Cc1sc(NC(=O)c2cc3ccccc3oc2=O)nc1-c1ccc(-c2ccccc2)cc1	0.253	0.625
CCc1c(C)nc2[nH]nc(-c3ccccc3C)n2c1=O	0.245	0.626
CCOc1ccc(-n2nc3ccc(NC(=O)COc4ccccc4C)cc3n2)cc1	0.235	0.616
Cc1ccc(N=Cc2ccc(Sc3nc4ccccc4s3)o2)cc1	0.245	0.625
N/C(=N\OC(=O)c1ccno1)c1ccc(C(F)(F)F)cc1	0.253	0.612
Cc1ccc(NC(=O)CCN2CCN(c3ccccc3)CC2)cc1	0.26	0.612
COc1cc2c(cc1OC)C(C)N(S(=O)(=O)c1cn(C)c(C)n1)CC2 (stereo not given)	0.245	0.611
CC(C)(C)n1ncc(N/N=C/c2ccc(Cl)cc2)c(Cl)c1=O	0.238	0.605
CN(C)N=Nc1ccc(S(=O)(=O)NC(=O)Cc2ccccc2)cc1	0.24	0.612
O=[N+]([O-])c1ccc(OCCCOc2ccc([N+](=O)[O-])cc2)cc1	0.238	0.596
